Our source for the max response values is PubChem BioAssay AID2314 (National Center for Advancing Translational Sciences (NCATS), 2010).

Hit rate of the full screen: of about 300,000 compounds, about 37,000 (12%) were called active. This excerpt belongs to a sample that is enriched for actives. Unmarked numbers belong to inactive results. Cut-off read from the data, not from the text of the source: active = max response mostly above about 13% (no sharp cut-off); inactive = mostly below about 14%.

This test is described as follows: Cycloheximide Counterscreen for Small Molecule Inhibitors of Shiga Toxin. Note: read at 38.3 µM for the half of the compounds with a filed dose; 0% is about no effect. To be noted: cell reporter, cycloheximide protein synthesis inhibition counterscreen; stronger effect = higher value. Background: Counterscreens check selectivity or assay interference.
`CSCc1nnc(NC(=O)c2ccc(S(=O)(=O)N3CCCCC3C)cc2)o1` (centres undefined): the max response is -2.84%.
As to `CC(C)/C=N/NC(=O)c1cc(Br)ccc1O`, the max response is 9.21%.
For `Cc1ccnc(N2C(=O)c3ccccc3C2Nc2ccc3c(c2)OCCO3)c1` (centres undefined), the max response is 42.1% (active).
With `Cc1nc2nc(CSc3nc4ccccc4s3)cc(=O)n2[nH]1`, the max response was -7.38%.
On to `CCCCc1nn(-c2ccccc2C(F)(F)F)c(=O)n1Cc1ccc(-c2ccccc2S(=O)(=O)NC(=O)c2sccc2C)cc1`, for which the max response was -3.92%.
With `c1ccc(-c2cc(-c3nnc4sc(-c5ccccn5)nn34)[nH]n2)cc1`, the max response was 5.86%.
The result for `COc1ccc(OCC(=O)NNC(=O)c2ccc(-c3ccccc3)cc2)cc1` reads -2.64%.
For `Cc1ccc(NS(=O)(=O)c2cc3c(cc2C)NC(=O)CO3)cc1`, the max response is -3.17%.
On to `O=C(c1ccc(Oc2ccc(Cl)cc2)c([N+](=O)[O-])c1)N1CCCC1`, for which the max response is -3.06%.
Regarding `CCOC(=O)C(Cc1ccccc1)NC(=O)CCC(=O)c1ccc(OC)cc1` (centres undefined), the max response is -1.47%.
`COc1ccc(-c2nn(-c3ccccc3)cc2C(=O)Nc2nccs2)cc1OC`: the max response was -1.49%.
As for `O=C(c1cccc(N2CCCC2=O)c1)N1CCOCC1`, the max response was -1.05%.
Consider `COc1ccc2c(c1OC)C(=O)c1ccccc1C2=O`, for which the max response was 2.67%.
`COc1ccc(CCNS(=O)(=O)c2cccc([N+](=O)[O-])c2)cc1`: the max response is 4.94%.
Regarding `CCCCC(=O)Nc1ccc2c(c1)OCCO2`, the max response was 36.8% (active).
In the case of `COc1cc(C2/C(=C(\O)c3ccc4c(c3)CC(C)O4)C(=O)C(=O)N2c2nnc(C)s2)cc(OC)c1OC` (centres undefined), the max response was -1.71%.
Next, `O=[N+]([O-])c1ccccc1N/N=C1\CCc2ccccc21`: 22.3% (active); `S=C(Nc1ccc(Br)cc1Cl)N1CCC2(CC1)OCCO2`: 20.3% (active).
For the compound `Cc1ccc(C(=O)O)cc1-c1ccc(/C=C2\SC(=O)N(CC(=O)Nc3ccc4c(c3)OCO4)C2=O)o1`, the max response was -2.31%.
The result for `Cc1cc2c(=O)n(CC(=O)NCC(=O)Nc3ccc(C(C)C)cc3)cnc2s1` reads -5.28%; that for `O=C(NCc1ccc(Cl)c(Cl)c1)c1cccnc1`, -2.41%; that for `CS(=O)(=O)Nc1cccc(C2=NN(S(=O)(=O)c3ccccc3)C(c3cccs3)C2)c1` (centres undefined), -3.68%.
As for `O=[N+]([O-])c1ccc(NC(=S)N2CCN(c3ccccn3)CC2)cc1`, the max response was -3.35%.
Take `COc1cccc(-n2cc3c(c2-c2ccccc2)c(=O)n(C)c(=O)n3C)c1`: the max response was 57.2% (active).
The result for `Cn1c(CCN2CCCCCC2)nc2cc(NC(=O)Nc3ccccc3)ccc21` reads 59.7% (active).
In the case of `CC(NC(=S)Nc1ccccc1)C(c1cccs1)N1CCOCC1` (centres undefined), the max response is -0.819%.
The result for `CN(C)CCCNC(=O)/C=C/c1ccc(OCc2c(F)cccc2Cl)cc1` reads -2.24%.
`CC1=C(C(=O)Nc2ccccc2)C(c2cccs2)C(C#N)=C(SCC#N)N1` (centres undefined): the max response was -2.44%.
Next, `CN(C)Cc1c(O)ccc2c(=O)c(-c3ccccc3Cl)coc12`: 1.67%; `CCN(CC)c1ccc(C(=O)OCC(=O)c2ccco2)cc1`: 7.36%; `O=C(CCN1C(=O)C2C3CCC(C3)C2C1=O)Nc1ccc(Cl)cc1Cl` (centres undefined): 3.53%.
Take `COc1ccccc1CN1CCNC(=O)C1CC(=O)N(C)CC1CCOCC1` (centres undefined): the max response was -1.38%.
For the compound `O=C(CCc1c[nH]c2ccccc12)NCCOc1ccccc1`, the max response was 25.1%.
Turning to `CCCCOCCCNC(=O)c1ccccc1OCC`, the max response is -1.45%.
As to `O=C(O)C1CC=CC2CCN(C3CCCCC3)C(=O)C21` (centres undefined), the max response is -7.95%.
For the compound `Cc1ccc2cc(CCNC(=O)c3c(-c4ccccc4Cl)noc3C)c(=O)[nH]c2c1`, the max response is -3.51%.
For `CCc1nc(Nc2ccc3nccnc3c2)c2oc3ccccc3c2n1`, the max response is 12.4% (active).
The result for `S=C(NCc1ccco1)Nc1ccc2c(c1)OCCO2` reads 69.9% (active); that for `C=CCC1(C#N)C(=S)NC(C)=C(C(=O)OCC)C1c1ccccc1` (centres undefined), -1.77%.
For the compound `COc1ccc2[nH]c(=O)c(C3c4cc(OC)c(OC)cc4CCN3C(=O)c3ccco3)cc2c1` (centres undefined), the max response is -3.91%.
As for `CCCC(=O)N1c2ccc(-c3csc(N)n3)cc2CC1C` (centres undefined), the max response was 82.4% (active).
With `COc1ccc(N2CCN(C3CC(=O)N(c4ccc5c(c4)OCCO5)C3=O)CC2)cc1` (centres undefined), the max response is 1.96%.
On to `COc1cc(C(=O)OC(C)C(=O)NCC2CCCCC2)cc(NC(=O)c2ccco2)c1OC` (centres undefined), for which the max response is -2.06%.
With `O=C(Nc1ccc(NC(=O)c2cccs2)cn1)c1ccco1`, the max response was 51.1% (active).
`Cc1onc(-c2ccc(Cl)cc2)c1-c1ccnn1S(=O)(=O)c1ccc(Cl)cc1`: the max response is 9.73%.
Turning to `Cc1ccc(CNC(=O)Cn2c(=O)c3sccc3n(Cc3cccc([N+](=O)[O-])c3)c2=O)cc1`, the max response was 3.82%.
Next, `CC1CCc2sc3nc(N4CCN(CCO)CC4)n4ncnc4c3c2C1` (centres undefined): 22.8% (active); `Cc1ccc(NC(=O)c2c(NC(=O)CCC(=O)O)sc3c2CCCCC3)cc1`: 39.3% (active).
Regarding `CCN(CC)S(=O)(=O)c1cccc(C(=O)Nc2ccccc2)c1`, the max response was 17.1% (active).
Take `CCC(C)N1C(=O)S/C(=C/c2ccc(Sc3nc4ccccc4[nH]3)o2)C1=O` (centres undefined): the max response was 8.57%.
As for `CCOc1cc(/C=C(\C#N)c2nc(-c3cccs3)c(NC(C)=O)s2)ccc1O`, the max response is 1.82%.
`CC(CC(=O)N1CCN(c2ccccc2)CC1)S(=O)(=O)c1ccc2c(c1)NC(=O)CS2` (centres undefined): the max response is 1.2%.
The result for `Cc1nc(N)nc(SCc2ccc([N+](=O)[O-])cc2)c1N` reads -1.9%; that for `Cc1ccc(NC(=O)c2ccc(S(=O)(=O)NCC3CCCO3)cc2)cc1C` (centres undefined), 9.52%.
Take `Cn1c(=O)c(C(=O)Nc2ncccn2)c(O)c2ccccc21`: the max response is 17.3% (active).
Regarding `COc1ccc(-n2ncc3c(N4CCc5ccccc54)ncnc32)cc1`, the max response was 49.8% (active).
Turning to `Cc1ccc(C(=O)N/C(=C\c2cn(C)c3ccccc23)C(=O)N2CCN(C)CC2)cc1`, the max response is 1.99%.
Turning to `CCCOc1ccc(C2NC(=O)NC(c3ccccc3)=C2C(C)=O)cc1OCC` (centres undefined), the max response is -7.3%.
The result for `Cc1nnc(SCc2nc3ccccc3nc2C)s1` reads -3.4%; that for `COc1ccc(OCCNS(=O)(=O)Cc2ccccc2)cc1`, -3.58%; that for `COc1ccc(Cc2nnc(SCC(=O)Nc3ccc(C)c(C)c3)o2)cc1OC`, -0.716%.
As for `CC(C)(C)C(=O)Nc1ccc(C(=O)N/N=C/c2ccccc2OC(=O)c2ccc(Cl)cc2Cl)cc1`, the max response is 3.79%.
`Fc1ccccc1/C=C1\CCCC2=C1Nc1ncnn1C2c1ccccc1F` (centres undefined): the max response is -5.33%.
Consider `COc1ccc(NC(=O)CCn2ccnc2)c(OC)c1`, for which the max response is -2.17%.
The result for `CCOC(=O)C1CCN(C(=O)COc2cc(C)c(Br)c(C)c2)CC1` reads -0.76%; that for `Cc1cc(NC(=O)COC(=O)c2ccc(F)c(S(=O)(=O)N3CCOCC3)c2)no1`, -2.52%.
For the compound `Cc1ccc(S(=O)(=O)Nc2ccc3ncccc3c2)cc1`, the max response was -2.27%.
`O=C(CNC1CCCCC1)NCC1(c2ccccc2)CCCC1`: the max response is -3.76%.
The result for `CCOC(=O)C1CCN(C(=O)c2ccccc2N(C)S(=O)(=O)c2ccccc2)CC1` reads -2.92%.
On to `CCC(=O)Nc1ccc2nc(C)n(Cc3ccccc3Cl)c(=O)c2c1`, for which the max response was -0.377%.
For `O=C(OCC(O)C(O)COC(=O)c1ccccc1)c1ccccc1` (centres undefined), the max response was -1.94%.
Turning to `Oc1ccccc1-c1cc(-c2ccc(Cl)cc2)n[nH]1`, the max response is 29% (active).
The result for `O=C(NCc1ccccc1)c1onc(CSc2nc3ccccc3[nH]2)c1C(=O)NCc1ccccc1` reads -0.0609%; that for `Cc1cccc(C)c1NC(=O)C1(C)c2cccc[n+]2CC(=O)N1Cc1cccs1` (centres undefined), -1.89%.
As for `Cc1nn(-c2ccccc2)c(Cl)c1/C=C/C(=O)c1ccc(O)cc1`, the max response was 17% (active).
As to `CCNc1c(NS(=O)(=O)c2ccc(C3CCCCC3)cc2)c(=O)oc2ccccc12`, the max response was -5.65%.
Turning to `O=C(Nc1ccc([N+](=O)[O-])cc1)C1(c2ccccc2)CCOCC1`, the max response is -3.32%.
The result for `COc1cccc(CNS(=O)(=O)c2cc3c(cc2C)n(C)c(=O)c(=O)n3C)c1` reads -2.63%; that for `CCOC(=O)N1CCN(S(=O)(=O)c2ccc(Br)cc2)CC1`, -0.649%.
The result for `COc1ccc(-n2nc(C(=O)NCC(=O)N3CCC(C(N)=O)CC3)c3ccccc3c2=O)cc1OC` reads -3.96%; that for `Cc1nc2cc3c(cc2s1)OCO3`, -2.58%; that for `O=c1oc2ccccc2cc1-c1cn(-c2ccccc2)c(=S)[nH]1`, 7.59%.
The result for `O=c1c(-c2ccccc2)coc2cc(O)ccc12` reads 51.6% (active); that for `Cc1oc2nc(SCC(=O)Nc3ccc(S(N)(=O)=O)cc3)nc(NC(=O)c3ccccc3)c2c1C`, -2.02%.
For `COc1ccc(C)cc1-n1nnnc1SCC(=O)c1cc(C)n(Cc2ccco2)c1C`, the max response was 27.1%.
Next, `CC(=O)NS(=O)(=O)c1ccc2c(c1)Cc1cc(S(=O)(=O)NC(C)=O)ccc1-2`: -0.942%.
Consider `Cc1cccc(Nc2nc(-c3ccccc3)cs2)n1`, for which the max response is 56.2% (active).
As for `CC(C)C(=O)Nc1c(O)c2ccccc2[nH]c1=O`, the max response is -0.723%.
`O=C(COc1ccc(Cl)cc1Cl)N/N=C/c1ccccn1`: the max response is 13.4%.
As for `CCOc1ccccc1NC(=O)Cn1ncc2ccc([N+](=O)[O-])cc21`, the max response was 8.74%.
In the case of `Oc1ccccc1N1CCN(c2ncnc3sc(-c4ccccc4)cc23)CC1`, the max response is 9.53%.
The result for `CC(C)CN(Cc1c(O)ccc2c(=O)c(-c3ccccc3)coc12)CC(C)C` reads 8.57%.
Consider `O=C(NCCc1ccccn1)c1nc(Cn2cc([N+](=O)[O-])cn2)no1`, for which the max response is -3.93%.
Turning to `COc1cccc(OCC(O)CNC(=O)c2oc3c(C)c(C)ccc3c2C)c1` (centres undefined), the max response is -4.29%.
